# According to PubChem BioAssay (EPA / NIEHS):
# Inconclusive results are not listed. The source made the active and inactive calls. The calls were made as follows: active = hit-call score of the fitted dose curve at least 0.9, where 1 is the maximum; inconclusive = response in the unintended direction; inactive = score below 0.9.
# Tests used:
# [1] = molecular target: human Protein Tyrosine Phosphatase Non-receptor Type 9 (PTPN9), PTPN9 (gene 5780) (UniProt P43378); test: NVS_ENZ_hPTPN9: NovaScreen (NVS) Enzymatic Assay for human Protein Tyrosine Phosphatase Non-receptor Type 9 (PTPN9) (AID 2283209)
# Method in brief: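 Sf9-expressed enzyme in a cell-free assay, fluorescence read 1.33 h after dosing with mobility-shift separation of substrate and product. Tested at 25 uM in duplicate, then up to 50 uM; signal loss versus DMSO.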
# [2] = molecular target: human Sirtuin 2 (SIRT2), SIRT2 (gene 22933) (UniProt Q8IXJ6); test: NVS_ENZ_hSIRT2: NovaScreen (NVS) Enzymatic Assay for human Sirtuin 2 (SIRT2) (AID 2283217)
# Method in brief: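 Single-point duplicate screen at 25 uM, then concentration-response (max 50 uM) for chemicals passing threshold. Enzyme activity of recombinant human SIRT2 measured after 1 hr by fluorescence with mobility-shift separation of product; DMSO baseline.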
# [3] = molecular target: Tyrosine-protein phosphatase non-receptor type 11 (Homo sapiens) (UniProt Q06124); test: NVS_ENZ_hPTPN11: NovaScreen (NVS) Enzymatic Assay for human Protein Tyrosine Phosphatase Non-receptor Type 11 (PTPN11) (AID 2283202)
# Method in brief: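 Compounds first tested in duplicate at 25 uM; those reaching ~30% inhibition rerun in singleton concentration-response, top 50 uM. Phosphatase activity measured after 0.5 h by fluorescence with mobility-shift separation, relative to DMSO.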
# [4] = molecular target: Tyrosine-protein phosphatase non-receptor type 12 (Homo sapiens) (UniProt Q05209); test: NVS_ENZ_hPTPN12: NovaScreen (NVS) Enzymatic Assay for human Protein Tyrosine Phosphatase Non-receptor Type 12 (PTPN12) (AID 2283204)
# Method in brief: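 Single-concentration duplicates (25 uM) preceded singleton concentration-response up to 50 uM for chemicals passing threshold. Cell-free recombinant PTPN12 activity was read 1.33 h after dosing via fluorescence after mobility-shift separation; loss of signal versus DMSO.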
# [5] = molecular target: human Protein Tyrosine Phosphatase Non-receptor Type 4 (PTPN4), PTPN4 (gene 5775) (UniProt P29074); test: NVS_ENZ_hPTPN4: NovaScreen (NVS) Enzymatic Assay for human Protein Tyrosine Phosphatase Non-receptor Type 4 (PTPN4) (AID 2283208)
# Method in brief: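 Screened in duplicate at 25 uM, with hits then titrated to a top concentration of 50 uM. Recombinant Sf9-derived PTPN4 turnover was read by fluorescence with electrophoretic separation, 1.33 h after compound addition. DMSO served as baseline.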
# [6] = molecular target: human Protein Tyrosine Phosphatase Receptor Type F (PTPRF), PTPRF (gene 5792) (UniProt P10586); test: NVS_ENZ_hPTPRF: NovaScreen (NVS) Enzymatic Assay for human Protein Tyrosine Phosphatase Receptor Type F (PTPRF) (AID 2283213)
# Method in brief: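 Cell-free fluorescence enzyme assay with recombinant protein and substrate; product separated by electrophoretic mobility shift. Read 1 h after dosing, single 25 uM duplicate screen, then concentration-response up to 50 uM; loss of signal vs DMSO.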
# [7] = molecular target: human Sirtuin 1 (SIRT1), SIRT1 (gene 23411) (UniProt Q96EB6); test: NVS_ENZ_hSIRT1: NovaScreen (NVS) Enzymatic Assay for human Sirtuin 1 (SIRT1) (AID 2283219)
# Method in brief: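 Cell-free recombinant SIRT1 with a fluorescent substrate; substrate and product separated by electrophoretic mobility shift and read by fluorescence intensity, 1 h after dosing. Primary screen at 25 uM in duplicate; hits re-run in concentration-response up to 50 uM, relative to DMSO.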
# [8] = molecular target: human Sirtuin 3 (SIRT3), SIRT3 (gene 23410) (UniProt Q9NTG7); test: NVS_ENZ_hSIRT3: NovaScreen (NVS) Enzymatic Assay for human Sirtuin 3 (SIRT3) (AID 2283222)
# Method in brief: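 Cell-free enzyme assay with recombinant protein and fluorescent substrate, product separated by electrophoretic mobility shift; read 1 hour after dosing. Screened in duplicate at 25 uM, then singleton concentration-response up to 50 uM; loss of signal versus DMSO.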
# [9] = molecular target: human Vascular Endothelial Growth Factor Receptor 3 (VEGFR3), FLT4 (gene 2324) (UniProt P35916); test: NVS_ENZ_hVEGFR3: NovaScreen (NVS) Enzymatic Assay for human Vascular Endothelial Growth Factor Receptor 3 (VEGFR3) (AID 2283229)
# Method in brief: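 Chemicals first run in duplicate at 25 uM, with actives re-tested in concentration series to a top of 50 uM. Recombinant VEGFR3 activity measured after 1 h via fluorescence with mobility-shift product separation; inhibition fitted relative to DMSO.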
# [10] = molecular target: human Rho Associated Coiled-coil Containing Protein Kinase 1 (ROCK1), ROCK1 (gene 6093) (UniProt Q13464); test: NVS_ENZ_hROCK1: NovaScreen (NVS) Enzymatic Assay for human Rho Associated Coiled-coil Containing Protein Kinase 1 (ROCK1) (AID 2283214)
# Method in brief: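 Compounds first run in duplicate at 25 uM against recombinant human ROCK1, then followed in concentration series. Kinase activity was read 1 h post-dosing by fluorescence with mobility-shift separation, as signal loss relative to DMSO.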
# [11] = molecular target: rabbit Imidazoline 2 Central (I2C), CKB (gene 100009085) (UniProt P00567); test: NVS_ENZ_rabI2C: NovaScreen (NVS) Enzymatic Assay for rabbit Imidazoline 2 Central (I2C) (AID 2283228)
# Method in brief: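 Rabbit brain membranes, cell-free; readout by filter-based scintillation counting 1.5 hours after dosing, loss of signal vs DMSO. Initial duplicate test at 25 uM, then concentration-response with 50 uM top concentration.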
# [12] = molecular target: human SRC Proto-Oncogene, Non-receptor Tyrosine Kinase (SRC), SRC (gene 6714) (UniProt P12931); test: NVS_ENZ_hSRC: NovaScreen (NVS) Enzymatic Assay for human SRC Proto-Oncogene, Non-receptor Tyrosine Kinase (SRC) (AID 2283223)
# Method in brief: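 Compounds passing 30% inhibition at 25 uM (duplicate) were titrated to a top concentration of 50 uM. Enzyme activity read by fluorescence with mobility-shift substrate/product separation after 1 h; DMSO baseline.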
# [13] = molecular target: human Tropomyosin Receptor Kinase A (TRKA), NTRK1 (gene 4914) (UniProt P04629); test: NVS_ENZ_hTrkA: NovaScreen (NVS) Enzymatic Assay for human Tropomyosin Receptor Kinase A (TRKA) (AID 2283224)
# Method in brief: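 Compounds were screened at 25 uM in duplicate, then concentration series to a 50 uM top for those meeting threshold (e.g. 30% inhibition). Enzyme was recombinant human TrkA, incubated 1 h. Product formation was quantified by fluorescence after mobility-shift separation.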
# [14] = molecular target: human Vascular Endothelial Growth Factor Receptor 1 (VEGFR1), FLT1 (gene 2321) (UniProt P17948); test: NVS_ENZ_hVEGFR1: NovaScreen (NVS) Enzymatic Assay for human Vascular Endothelial Growth Factor Receptor 1 (VEGFR1) (AID 2283226)
# Method in brief: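 Kinase activity of recombinant human VEGFR1 was read by fluorescence after electrophoretic separation of product from substrate, 1 h post-dosing; initial duplicate single-point testing at 25 uM, followed by concentration-series follow-up, with DMSO as baseline.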
# [15] = molecular target: human Protein Tyrosine Phosphatase Non-receptor Type 6 (PTPN6), PTPN6 (gene 5777) (UniProt P29350); test: NVS_ENZ_hPTPN6: NovaScreen (NVS) Enzymatic Assay for human Protein Tyrosine Phosphatase Non-receptor Type 6 (PTPN6) (AID 2283210)
# Method in brief: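 Recombinant human PTPN6 from SF9 cells, enzyme activity followed by fluorescence after mobility-shift separation of substrate and product at 1.33 h. Chemicals first tested at a single 25 uM in duplicate, then confirmed across concentration series; loss of signal relative to DMSO.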
# [16] = molecular target: human Protein Tyrosine Phosphatase Non-receptor Type 1 (PTPN1), PTPN1 (gene 5770) (UniProt P18031); test: NVS_ENZ_hPTPN1: NovaScreen (NVS) Enzymatic Assay for human Protein Tyrosine Phosphatase Non-receptor Type 1 (PTPN1) (AID 2283201)
# Method in brief: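 Chemicals were first tested in duplicate at 25 uM, and those passing threshold went on to singleton concentration series topping at 50 uM. Recombinant enzyme, specific substrate, product separated by mobility shift, fluorescence read at 1.33 h; activity loss relative to DMSO.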
# [17] = molecular target: Tyrosine-protein phosphatase non-receptor type 13 (Homo sapiens) (UniProt Q12923); test: NVS_ENZ_hPTPN13: NovaScreen (NVS) Enzymatic Assay for human Protein Tyrosine Phosphatase Non-receptor Type 13 (PTPN13) (AID 2283205)
# Method in brief: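 Screened first at a single 25 uM in duplicate; compounds passing the threshold (e.g. 30% inhibition) were rerun in concentration series, top 50 uM. Recombinant enzyme, fluorescent substrate, mobility-shift separation, 0.5 h read. Data fitted as inhibition relative to DMSO.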
# [18] = molecular target: Tyrosine-protein phosphatase non-receptor type 14 (Homo sapiens) (UniProt Q15678); test: NVS_ENZ_hPTPN14: NovaScreen (NVS) Enzymatic Assay for human Protein Tyrosine Phosphatase Non-receptor Type 14 (PTPN14) (AID 2283206)
# Method in brief: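 Fluorescent substrate turnover by recombinant human PTPN14 was measured 0.5 h after compound addition, with substrate and product separated by mobility shift. Single-point screening at 25 uM, then concentration-response up to 50 uM for chemicals meeting threshold (e.g., 30% inhibition).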
# [19] = molecular target: human Protein Tyrosine Phosphatase Receptor Type B (PTPRB), PTPRB (gene 5787) (UniProt P23467); test: NVS_ENZ_hPTPRB: NovaScreen (NVS) Enzymatic Assay for human Protein Tyrosine Phosphatase Receptor Type B (PTPRB) (AID 2283211)
# Method in brief: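 Recombinant human PTPRB with a fluorescent substrate, product separated by electrophoretic mobility shift; read 1 h after dosing. Primary screen in duplicate at 25 uM; actives then retested in concentration series; loss of signal versus DMSO.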
# [20] = molecular target: human Protein Tyrosine Phosphatase Receptor Type M (PTPRM), PTPRM (gene 5797) (UniProt P28827); test: NVS_ENZ_hPTPRM: NovaScreen (NVS) Enzymatic Assay for human Protein Tyrosine Phosphatase Receptor Type M (PTPRM) (AID 2283215)
# Method in brief: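 Read-out is fluorescence after electrophoretic separation of substrate and product, taken 1.33 h post-dosing with recombinant enzyme. Compounds screened at 25 uM in duplicate, then concentration series for actives; activity as signal loss relative to DMSO.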
# Chain of human Vascular Endothelial Growth Factor Receptor 1 (VEGFR1), FLT1 (gene 2321) (P17948 whole entry, looked up): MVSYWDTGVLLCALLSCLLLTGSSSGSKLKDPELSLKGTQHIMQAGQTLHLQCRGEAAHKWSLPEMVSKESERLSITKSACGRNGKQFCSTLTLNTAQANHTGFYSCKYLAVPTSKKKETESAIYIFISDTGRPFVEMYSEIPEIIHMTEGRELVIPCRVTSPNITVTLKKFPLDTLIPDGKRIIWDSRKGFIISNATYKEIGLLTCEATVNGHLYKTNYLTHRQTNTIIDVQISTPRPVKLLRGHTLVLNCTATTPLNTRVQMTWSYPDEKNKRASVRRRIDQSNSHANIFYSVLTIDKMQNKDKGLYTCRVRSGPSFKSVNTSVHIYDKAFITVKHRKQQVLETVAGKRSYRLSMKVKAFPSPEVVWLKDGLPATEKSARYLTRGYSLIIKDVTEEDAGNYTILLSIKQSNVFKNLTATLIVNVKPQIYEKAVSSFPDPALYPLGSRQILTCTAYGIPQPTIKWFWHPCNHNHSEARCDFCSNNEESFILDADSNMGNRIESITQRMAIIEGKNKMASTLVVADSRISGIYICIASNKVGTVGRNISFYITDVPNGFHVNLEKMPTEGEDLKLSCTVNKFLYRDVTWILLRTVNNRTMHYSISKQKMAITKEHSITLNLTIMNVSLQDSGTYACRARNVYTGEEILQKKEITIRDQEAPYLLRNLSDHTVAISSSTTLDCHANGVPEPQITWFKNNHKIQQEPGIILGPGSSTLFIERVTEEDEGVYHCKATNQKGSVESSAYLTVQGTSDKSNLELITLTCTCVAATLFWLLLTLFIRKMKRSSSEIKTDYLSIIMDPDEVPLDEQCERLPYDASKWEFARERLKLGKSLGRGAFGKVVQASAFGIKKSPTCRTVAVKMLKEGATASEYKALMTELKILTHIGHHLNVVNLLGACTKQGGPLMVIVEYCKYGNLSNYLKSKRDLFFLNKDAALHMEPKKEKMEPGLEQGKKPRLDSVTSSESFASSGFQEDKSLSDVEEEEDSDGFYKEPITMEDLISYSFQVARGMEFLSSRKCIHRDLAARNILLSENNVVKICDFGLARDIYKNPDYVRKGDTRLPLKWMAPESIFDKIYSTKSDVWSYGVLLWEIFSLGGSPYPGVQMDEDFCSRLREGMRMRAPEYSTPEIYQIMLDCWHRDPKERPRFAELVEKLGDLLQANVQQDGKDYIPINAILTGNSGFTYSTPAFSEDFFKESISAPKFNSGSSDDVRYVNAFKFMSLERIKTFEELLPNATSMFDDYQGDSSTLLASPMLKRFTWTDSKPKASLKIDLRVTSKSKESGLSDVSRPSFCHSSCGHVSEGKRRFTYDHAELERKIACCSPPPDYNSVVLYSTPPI
# Chain of Tyrosine-protein phosphatase non-receptor type 14 (Homo sapiens) (Q15678 whole entry, looked up): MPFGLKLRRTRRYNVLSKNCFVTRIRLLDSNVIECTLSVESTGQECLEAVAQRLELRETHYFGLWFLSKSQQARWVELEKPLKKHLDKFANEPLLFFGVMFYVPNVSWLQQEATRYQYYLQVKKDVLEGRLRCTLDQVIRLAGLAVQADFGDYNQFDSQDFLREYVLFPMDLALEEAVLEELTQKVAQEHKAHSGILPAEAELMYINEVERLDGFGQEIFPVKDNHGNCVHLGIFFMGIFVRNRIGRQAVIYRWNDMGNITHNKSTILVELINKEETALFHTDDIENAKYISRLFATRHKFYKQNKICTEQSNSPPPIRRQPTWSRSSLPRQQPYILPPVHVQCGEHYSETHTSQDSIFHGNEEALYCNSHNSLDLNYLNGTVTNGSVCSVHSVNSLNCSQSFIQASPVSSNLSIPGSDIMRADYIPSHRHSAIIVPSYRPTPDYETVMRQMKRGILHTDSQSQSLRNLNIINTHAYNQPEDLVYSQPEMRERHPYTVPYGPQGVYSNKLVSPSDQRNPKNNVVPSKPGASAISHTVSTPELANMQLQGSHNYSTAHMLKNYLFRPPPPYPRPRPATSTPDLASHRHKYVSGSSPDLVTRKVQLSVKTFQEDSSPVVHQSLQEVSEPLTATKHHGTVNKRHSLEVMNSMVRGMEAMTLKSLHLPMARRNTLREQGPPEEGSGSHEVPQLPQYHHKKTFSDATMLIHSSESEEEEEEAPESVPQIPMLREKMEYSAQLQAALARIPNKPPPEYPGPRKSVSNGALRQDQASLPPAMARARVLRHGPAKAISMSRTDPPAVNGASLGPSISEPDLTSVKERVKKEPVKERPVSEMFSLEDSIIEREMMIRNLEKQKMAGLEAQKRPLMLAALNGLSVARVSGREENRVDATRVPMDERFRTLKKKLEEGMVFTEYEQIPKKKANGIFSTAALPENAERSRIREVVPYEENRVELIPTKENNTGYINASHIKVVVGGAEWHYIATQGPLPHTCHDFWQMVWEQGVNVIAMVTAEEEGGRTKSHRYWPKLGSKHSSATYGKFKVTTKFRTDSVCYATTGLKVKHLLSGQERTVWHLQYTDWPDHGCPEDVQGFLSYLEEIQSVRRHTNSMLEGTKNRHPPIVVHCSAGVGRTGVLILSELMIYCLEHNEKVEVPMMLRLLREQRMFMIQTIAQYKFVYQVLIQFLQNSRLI
# Chain of human Protein Tyrosine Phosphatase Receptor Type F (PTPRF), PTPRF (gene 5792) (P10586 whole entry, looked up): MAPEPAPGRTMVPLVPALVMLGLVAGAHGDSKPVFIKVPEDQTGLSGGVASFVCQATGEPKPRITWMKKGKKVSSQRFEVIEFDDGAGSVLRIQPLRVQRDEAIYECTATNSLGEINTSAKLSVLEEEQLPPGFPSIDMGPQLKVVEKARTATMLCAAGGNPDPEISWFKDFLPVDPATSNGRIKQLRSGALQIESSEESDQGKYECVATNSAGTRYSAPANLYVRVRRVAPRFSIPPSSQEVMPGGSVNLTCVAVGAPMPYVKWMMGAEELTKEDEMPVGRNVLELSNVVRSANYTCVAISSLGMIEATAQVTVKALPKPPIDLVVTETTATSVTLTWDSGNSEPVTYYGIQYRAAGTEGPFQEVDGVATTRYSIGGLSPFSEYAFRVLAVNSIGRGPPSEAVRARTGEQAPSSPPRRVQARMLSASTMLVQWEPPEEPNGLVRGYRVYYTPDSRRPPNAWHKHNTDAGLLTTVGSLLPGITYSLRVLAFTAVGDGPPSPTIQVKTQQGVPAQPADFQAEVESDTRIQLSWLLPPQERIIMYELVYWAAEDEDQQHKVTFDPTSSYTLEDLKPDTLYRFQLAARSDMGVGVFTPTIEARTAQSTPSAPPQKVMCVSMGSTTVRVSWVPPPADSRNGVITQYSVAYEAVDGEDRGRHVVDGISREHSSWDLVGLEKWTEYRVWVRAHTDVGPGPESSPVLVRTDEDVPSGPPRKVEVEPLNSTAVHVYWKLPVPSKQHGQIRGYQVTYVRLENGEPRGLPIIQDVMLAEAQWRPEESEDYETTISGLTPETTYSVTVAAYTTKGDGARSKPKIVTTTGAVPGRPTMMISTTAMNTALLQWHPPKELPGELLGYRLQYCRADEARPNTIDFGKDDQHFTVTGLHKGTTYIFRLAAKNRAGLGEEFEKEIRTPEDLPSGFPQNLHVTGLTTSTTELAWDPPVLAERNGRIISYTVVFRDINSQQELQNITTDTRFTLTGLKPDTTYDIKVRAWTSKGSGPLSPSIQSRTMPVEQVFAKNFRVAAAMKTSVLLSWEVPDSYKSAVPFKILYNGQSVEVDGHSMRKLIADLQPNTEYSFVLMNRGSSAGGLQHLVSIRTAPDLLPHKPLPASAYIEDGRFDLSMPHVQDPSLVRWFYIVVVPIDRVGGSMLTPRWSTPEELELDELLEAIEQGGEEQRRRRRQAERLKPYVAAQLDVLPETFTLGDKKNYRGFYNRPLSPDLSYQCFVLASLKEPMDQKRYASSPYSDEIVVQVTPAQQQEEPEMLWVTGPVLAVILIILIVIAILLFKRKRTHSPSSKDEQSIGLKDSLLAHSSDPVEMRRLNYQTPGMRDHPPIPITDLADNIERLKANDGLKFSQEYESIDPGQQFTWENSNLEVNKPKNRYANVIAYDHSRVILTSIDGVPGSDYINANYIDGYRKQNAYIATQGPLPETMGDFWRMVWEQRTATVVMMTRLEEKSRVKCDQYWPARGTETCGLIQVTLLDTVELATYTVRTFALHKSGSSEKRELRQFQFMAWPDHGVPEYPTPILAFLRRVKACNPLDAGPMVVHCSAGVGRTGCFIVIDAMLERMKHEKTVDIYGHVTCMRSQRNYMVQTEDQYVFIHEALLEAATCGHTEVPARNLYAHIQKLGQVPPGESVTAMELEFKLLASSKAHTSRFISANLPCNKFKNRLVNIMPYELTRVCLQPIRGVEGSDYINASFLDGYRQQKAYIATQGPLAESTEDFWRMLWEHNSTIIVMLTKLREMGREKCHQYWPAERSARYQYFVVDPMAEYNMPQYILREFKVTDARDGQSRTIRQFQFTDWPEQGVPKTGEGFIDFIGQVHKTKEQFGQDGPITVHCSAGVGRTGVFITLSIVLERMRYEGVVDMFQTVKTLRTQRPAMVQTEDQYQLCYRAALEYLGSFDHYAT
# Chain of human SRC Proto-Oncogene, Non-receptor Tyrosine Kinase (SRC), SRC (gene 6714) (P12931 whole entry, looked up): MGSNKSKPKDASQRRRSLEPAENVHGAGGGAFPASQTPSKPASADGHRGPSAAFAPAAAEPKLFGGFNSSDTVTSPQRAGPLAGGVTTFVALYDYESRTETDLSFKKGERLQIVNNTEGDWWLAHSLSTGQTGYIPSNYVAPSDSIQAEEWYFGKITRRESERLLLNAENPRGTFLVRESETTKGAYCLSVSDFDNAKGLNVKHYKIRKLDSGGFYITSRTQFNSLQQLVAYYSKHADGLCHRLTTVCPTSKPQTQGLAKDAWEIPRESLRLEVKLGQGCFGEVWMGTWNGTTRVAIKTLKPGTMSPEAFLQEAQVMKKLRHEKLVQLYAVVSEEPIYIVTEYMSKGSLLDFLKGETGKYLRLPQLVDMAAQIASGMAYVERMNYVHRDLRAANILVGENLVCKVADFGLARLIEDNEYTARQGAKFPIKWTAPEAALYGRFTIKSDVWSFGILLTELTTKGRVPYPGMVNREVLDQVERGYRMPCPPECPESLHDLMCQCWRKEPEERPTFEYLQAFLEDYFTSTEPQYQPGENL
structure (smiles),measurement,setting,value
NC(=O)N(O)[C@@H]1C=C[C@H](Oc2cccc(Oc3ccc(F)cc3)c2)C1,outcome,[1],inactive
Cc1oc(-c2ccccc2)nc1CCOc1ccc(C[C@H](Nc2ccccc2C(=O)c2ccccc2)C(=O)O)cc1,AC50,[2],18.3 µM (active)
ClC1=C(Cl)C(Cl)(Cl)C(Cl)=C1Cl,outcome,[3],inactive
same,outcome,[4],inactive
same,outcome,[5],inactive
Nc1cccc2c(N)cccc12,outcome,[6],inactive
same,outcome,[7],inactive
same,outcome,[8],inactive
same,outcome,[9],inactive
CCCOc1sc(C(=O)N2CCC(c3cc(CN)ccc3F)CC2)c(C)c1Br,outcome,[10],inactive
same,AC50,[11],4.64 µM (active)
Cc1cc(CCN2CCN(c3nsc4ccccc34)CC2)cc2c1NC(=O)CC2(C)C,outcome,[7],inactive
O=C(O)Cc1cc(I)c(Oc2cc(I)c(O)c(I)c2)c(I)c1,outcome,[12],inactive
same,AC50,[13],1.6 µM (active)
same,outcome,[14],inactive
same,outcome,[9],inactive
NC(=O)N1C(=O)C(C(=O)c2cc(Cl)cs2)c2cc(F)c(Cl)cc21 (stereo unspecified),outcome,[10],inactive
same,outcome,[11],inactive
COc1ccc([N+](=O)[O-])cc1N,outcome,[15],inactive
CCCOC(=O)c1ccc(O)cc1,outcome,[14],inactive
CCC(=C(c1ccc(O)cc1)c1ccc(OCCN(C)C)cc1)c1ccccc1,outcome,[16],inactive
same,outcome,[8],inactive
same,AC50,[11],0.408 µM (active)
CCN(CC)CCNc1ccc(CNC=O)c2sc3ccc(OC)cc3c(=O)c12,outcome,[17],inactive
same,outcome,[6],inactive
same,outcome,[2],inactive
same,outcome,[7],inactive
same,outcome,[8],inactive
same,outcome,[11],inactive
same,outcome,[9],inactive
CC1=C(/C=C/C(C)=C/C=C/C(C)=C/C(=O)O)C(C)(C)CCC1,outcome,[14],inactive
same,outcome,[11],inactive
CC(C)(C)c1cccc(C(C)(C)C)c1O,outcome,[2],inactive
same,outcome,[14],inactive
CC[C@H](C)[C@@H](C(=O)O)n1sc2ccccc2c1=O,outcome,[5],inactive
same,outcome,[7],inactive
CCCCCCCC(=O)O,outcome,[16],inactive
same,outcome,[2],inactive
same,AC50,[7],6.65 µM (active)
same,outcome,[11],inactive
CC(=O)CC(C)(C)O,outcome,[18],inactive
CCCCOCCO,outcome,[2],inactive
same,outcome,[14],inactive
CCCCC(CC)COC(=O)CCCCC(=O)OCC(CC)CCCC (stereo unspecified),outcome,[7],inactive
O=c1c(-c2ccc(O)cc2)coc2cc(O)ccc12,outcome,[4],inactive
same,outcome,[18],inactive
CCCCCCCCCCCCc1ccccc1S(=O)(=O)O,AC50,[16],15.5 µM (active)
same,AC50,[3],13.3 µM (active)
same,AC50,[4],11.3 µM (active)
same,AC50,[17],21.1 µM (active)
same,AC50,[18],38.2 µM (active)
same,AC50,[5],19.8 µM (active)
same,AC50,[1],4.22 µM (active)
same,AC50,[15],13.4 µM (active)
same,AC50,[19],25 µM (active)
same,AC50,[6],25 µM (active)
same,AC50,[20],16.3 µM (active)
same,AC50,[2],24.4 µM (active)
same,outcome,[12],inactive
same,AC50,[9],9.14 µM (active)
c1ccc2c(c1)ccc1ccccc12,outcome,[10],inactive
CN1CCC[C@H]1c1cccnc1,outcome,[5],inactive
N#C[C@@H]1CC(F)(F)CN1C(=O)CNC1CC2CCC(C1)N2c1ncccn1 (stereo partly specified),outcome,[5],inactive
COCC(C)OCC(C)O (stereo unspecified),outcome,[4],inactive
same,outcome,[17],inactive
same,outcome,[5],inactive
same,outcome,[1],inactive
same,outcome,[19],inactive
same,outcome,[2],inactive
same,outcome,[7],inactive
same,outcome,[12],inactive
